According to PubChem BioAssay:
Values joined by “and” are separate entries in the source; they are usually repeats but may differ in a detail not shown here. Identical values can stand only once. Results filed as inconclusive are left out. Active and inactive are the calls of the source.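 The calls were made as follows, unless noted: active = normalized viability below 100% at a tested concentration; inactive = the rest.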

Key:
[1] = viability loss in pontine glioma line – cell-based, JHH-DIPG-1, MIPE4.0, CellTiter-Glo, qHTS, dose response (AID 1347062; cut-off not given, nearly all actives have AC50 up to about 27 µM); conditions: JHH-DIPG-1 viability, CellTiter-Glo ATP luminescence
[2] = growth inhibition of DIPG cells – cell-based, MIPE4.0 library, CellTiter-Glo luminescence, qHTS (AID 1347066; cut-off not given, nearly all actives have AC50 up to about 30 µM;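 also: cells exposed to compound for 48 hours before readout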); conditions: SU-DIPG-VI viability, CellTiter-Glo ATP luminescence
[3] = growth inhibition of DIPG cells – cell-based, MIPE5.0 library, qHTS (AID 1347068; cut-off not given, nearly all actives have IC50 up to about 30 µM); conditions: SU-DIPG-XXV viability
[4] = compounds altering circadian rhythm period length – cell-based, LOPAC library, luminescence reporter (AID 2774; call rule not given here;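 also: values are relative to mean of DMSO wells on each plate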); conditions: circadian reporter cells, at 7 µM, actives lie on both sides
[5] = system: Hepatitis C virus NS3 helicase; assay: blockers of NS3h binding to ssDNA – biochemical, fluorescence polarization, LOPAC1280 library, primary screen (AID 687035; in the data active = inhibition above about 37%); conditions: Purified HCV NS3 helicase, Cy5-dT15 ssDNA binding fluorescence polarization; stronger effect = higher value; concentration not given here
[6] = compounds altering Cy5-DNA-NS3h complex signal – biochemical, LOPAC1280, artefact control for HCV NS3 helicase inhibitor project (AID 687037; call rule not given here); conditions: Cy5-DNA-NS3h complex fluorescence interference counterscreen
[7] = viability loss in pontine glioma line – cell-based, SU-DIPG-IV, MIPE4.0, CellTiter-Glo, qHTS, dose response (AID 1347063; cut-off not given, nearly all actives have AC50 up to about 30 µM;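 also: compound exposure lasted 48 hours before the viability readout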); conditions: CellTiter-Glo ATP luminescence
[8] = viability loss in pontine glioma line – cell-based, SU-DIPG-XIII, MIPE5.0, CellTiter-Glo, qHTS, dose response (AID 1347064; cut-off not given, nearly all actives have AC50 up to about 23 µM;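 also: cells exposed to compound for 48 hours before the viability read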); conditions: CellTiter-Glo ATP luminescence
[9] = viability loss with induced miR-34 in A549 – imaging, A549 dox-inducible miR-34, nuclei and caspase counts, primary screen (AID 1347080;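 active = compounds whose cell count with miR-34 switched on is under 0.7 times the count with it off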); conditions: A549 miR-34 inducible, Hoechst nuclei count, 48 h
[10] = blockers of cellular phospholipid synthesis – cell-based, LOPAC library, screen 4, primary screen (AID 1347384; call rule not given here); conditions: animal cells, phospholipid biosynthesis inhibition screen; at 10 µM
[11] = galactose survival enhancers in mitochondrial complex I cybrids – cell-based, galactose medium, ATP luminescence, primary screen (AID 1645843;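 active = z-score of at least 1.8 in each of two replicates, scored against plate mean and spread of sample wells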;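 also: positive z means more ATP and so rescue of galactose-driven cybrid death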); conditions: complex I mutant cybrid cells, 72 h, stronger effect = higher value
[12] = viability loss in pontine glioma line – cell-based, SU-DIPG-XXV, MIPE5.0, CellTiter-Glo, qHTS, dose response (AID 1347065; cut-off not given, nearly all actives have AC50 up to about 26 µM;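 also: cells exposed to compound for 48 hours before ATP readout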); conditions: CellTiter-Glo ATP luminescence
[13] = JHH-DIPG-1 glioma cell viability, MIPE5.0 library, CellTiter-Glo luminescence, qHTS (AID 1347067; cut-off not given, nearly all actives have AC50 up to about 26 µM;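 also: cells exposed to compound for 48 hours before readout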); conditions: JHH-DIPG-1 glioma viability, CellTiter-Glo ATP luminescence
[14] = MELAS cybrid and Rieske KO viability enhancers – cell-based, MELAS cybrids, Rieske KO mouse fibroblasts, CellTiter-Glo, primary screen (AID 1508586;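 active = mean z-score across replicates of 1.96 or higher in either the MELAS or the Rieske mutant cell line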;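 also: z relative to plate mean and SD of compound and empty wells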); conditions: low glucose
[15] = drug combination growth inhibition, ovarian cancer – cell-based, oncology-focused library, rucaparib conditional, profiling panel (AID 1508598); conditions: patient-derived ovarian cancer cells, CellTiter-Glo viability, 144 h, stronger effect = lower value
[16] = stronger effect = lower value, cell number ratio, induced over uninduced
[17] = measured here: relative caspase fold change +Dox/-Dox
[18] = measured here: total cells with miR-34 induction, stronger effect = lower value
[19] = measured here: total cells without miR-34 induction
[20] = MELAS cybrid survival, CellTiter-Glo 48 h, stronger effect = higher value
[21] = Rieske KO mouse fibroblast survival, CellTiter-Glo 72 h

CCNC(=O)Nc1ccc(Oc2ncnc(N)c2/C=N/OC)cc1Cl
inactive: outcome [1] | outcome [2] | outcome [3]

C[C@H](Cc1ccc(O)c(O)c1)[C@@H](C)Cc1ccc(O)c(O)c1
8770: cell count [9, 19]
8920: cell count [9, 18]
inactive: period change [4] 0.005 h | inhibition [5] -2% | fluorescence ratio (interference) [6] 1 | outcome [3] | fold change [9, 16] 1.02 | outcome [10] | z-score [11] -1.22
active: AC50 [7] 16.6 µM | AC50 [8] 18.6 µM | AC50 [2] 23.5 µM
0.821: fold change [9, 17]

NS(=O)(=O)c1ccc(Nc2nc(OCC3CCCCC3)c3[nH]cnc3n2)cc1
inactive: outcome [1] | outcome [3]

CNC(=O)c1c(C)oc2cc(Oc3ncnc4cc(OC)c(OC)cc34)ccc12
active: AC50 [8] 9.34 µM | AC50 [12] 6.61 µM

CC(C)(C)Cn1c(N)nc2ccc(-c3[nH]c(C(C)(C)C)nc3-c3ccc(F)cc3)nc21
5480: cell count [9, 18]
inactive: fold change [9, 16] 0.962 | z-score [14, 20] -0.234 | viability ([15]; at 0.000305 µM, OCI-C5x cells, with rucaparib 10 µM, 100% = cells with rucaparib alone) 114% | viability ([15]; at 0.000305 µM, OCI-C5x cells, without rucaparib) 115% | viability ([15]; at 0.000305 µM, OCI-P5x cells, without rucaparib) 104% | viability ([15]; at 0.00122 µM, OCI-C5x cells, with rucaparib 10 µM, 100% = cells with rucaparib alone) 112% | viability ([15]; at 0.00122 µM, OCI-C5x cells, without rucaparib) 110% | viability ([15]; at 0.00122 µM, OCI-P5x cells, with rucaparib 20 µM, 100% = cells with rucaparib alone) 101% | viability ([15]; at 0.00122 µM, OCI-P5x cells, without rucaparib) 107% | viability ([15]; at 0.00488 µM, OCI-C5x cells, with rucaparib 10 µM, 100% = cells with rucaparib alone) 110% | viability ([15]; at 0.00488 µM, OCI-C5x cells, without rucaparib) 121% | viability ([15]; at 0.00488 µM, OCI-P5x cells, with rucaparib 20 µM, 100% = cells with rucaparib alone) 108% | viability ([15]; at 0.00488 µM, OCI-P5x cells, without rucaparib) 110% | viability ([15]; at 0.0195 µM, OCI-C5x cells, with rucaparib 10 µM, 100% = cells with rucaparib alone) 103% | viability ([15]; at 0.0195 µM, OCI-C5x cells, without rucaparib) 112% | viability ([15]; at 0.0195 µM, OCI-P5x cells, with rucaparib 20 µM, 100% = cells with rucaparib alone) 103% | viability ([15]; at 0.0195 µM, OCI-P5x cells, without rucaparib) 107% | viability ([15]; at 0.0781 µM, OCI-C5x cells, without rucaparib) 117% | viability ([15]; at 0.0781 µM, OCI-P5x cells, with rucaparib 20 µM, 100% = cells with rucaparib alone) 101% | viability ([15]; at 0.0781 µM, OCI-P5x cells, without rucaparib) 109% | viability ([15]; at 0.313 µM, OCI-C5x cells, without rucaparib) 121% | viability ([15]; at 0.313 µM, OCI-P5x cells, with rucaparib 20 µM, 100% = cells with rucaparib alone) 103% | viability ([15]; at 0.313 µM, OCI-P5x cells, without rucaparib) 105% | viability ([15]; at 1.25 µM, OCI-C5x cells, with rucaparib 10 µM, 100% = cells with rucaparib alone) 108% | viability ([15]; at 1.25 µM, OCI-C5x cells, without rucaparib) 140% | viability ([15]; at 1.25 µM, OCI-P5x cells, without rucaparib) 104% | viability ([15]; at 5 µM, OCI-C5x cells, with rucaparib 10 µM, 100% = cells with rucaparib alone) 175% | viability ([15]; at 5 µM, OCI-C5x cells, without rucaparib) 175%
active: AC50 [7] 26.4 µM | AC50 [12] 26.3 µM | AC50 [2] 20.9 µM | AC50 [13] 20.9 µM | viability ([15]; at 0.000305 µM, OCI-P5x cells, with rucaparib 20 µM, 100% = cells with rucaparib alone) 99.8% | viability ([15]; at 0.0781 µM, OCI-C5x cells, with rucaparib 10 µM, 100% = cells with rucaparib alone) 96.9% | viability ([15]; at 0.313 µM, OCI-C5x cells, with rucaparib 10 µM, 100% = cells with rucaparib alone) 94.5% | viability ([15]; at 1.25 µM, OCI-P5x cells, with rucaparib 20 µM, 100% = cells with rucaparib alone) 99.8% | viability ([15]; at 5 µM, OCI-P5x cells, with rucaparib 20 µM, 100% = cells with rucaparib alone) 90.5% | viability ([15]; at 5 µM, OCI-P5x cells, without rucaparib) 92.5%
0.553: z-score [14, 21]
5700: cell count [9, 19]
0.864: fold change [9, 17]

Cc1cc(Cl)ccc1OCCCC(=O)NO
6940 and 6970: cell count [9, 18]
inactive: outcome [1] | outcome [3] | fold change [9, 16] 0.893 and 0.9 | outcome [10] | z-score [14, 20] -0.389 | z-score [11] 0.555
7770 and 7740: cell count [9, 19]
2.21 and 0.917: fold change [9, 17]
0.796: z-score [14, 21]

COC[C@H](c1ccc(C(F)(F)F)cc1)N1CCN(C2(C)CCN(C(=O)c3c(C)ncnc3C)CC2)C[C@H]1C
inactive: outcome [2]
active: AC50 [7] 11.8 µM
